In the library only some 1.4% were active in any assay of this set; here they are far more common.
RN4220 kill – kills Staphylococcus aureus RN4220. inhibition, % (test concentration not listed). 330,000 compounds, 0.33% hits. S. aureus RN4220 growth, OD600, 16 h; in the data active = inhibition above about 85%
BJeLR viability – BJeLR cell viability loss | 300,000 compounds, 0.17% hits | inhibition, % (concentration not given with the values) | BJeLR (HRASV12) viability, CellTiter-Glo ATP luminescence, 48 h | AID 1554; in the data active = inhibition above about 50%; inconclusive = no clear call, values can overlap the other calls
Yp Topo-I inh – blocks Yersinia pestis topoisomerase I activity. Y. pestis Topo-I cleavage product accumulation, plate reader. activity, % at 10 µM. 360,000 compounds, 0.064% hits; in the data active = activity above about 50%, passing the limit was not always enough; inconclusive = no clear call, values can overlap the other calls
Sa ugtP lethal – compounds lethal to S. aureus RN4220 ugtP deletion mutant; OD600 growth, 16 h; growth inhibition, % (test concentration not listed); 330,000 compounds, 0.54% hits; in the data active = growth inhibition above about 68%
PfHsp40 yeast – compounds rescuing yeast from Plasmodium falciparum HSP40 toxicity. AID 504582. S. cerevisiae expressing PfHsp40, growth rescue, ATP luminescence. growth rescue, % at 12.5 µM. 340,000 compounds, 0.68% hits; in the data active = growth rescue above about 28%, passing the limit was not always enough; inconclusive = no clear call, values can overlap the other calls;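 also: yeast W303a lacking pdr1 and pdr3 grown in galactose medium; growth measured after three days at 30 °C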
PrP UTR inh – suppresses PrP 5' UTR mRNA reporter expression | cell-based PrP 5' UTR mRNA reporter, plate reader | inhibition, % (no concentration beside the values) | 340,000 compounds, 0.35% hits | AID 488862; in the data active = inhibition above about 52%
PrP 5UTR single – prion 5' UTR mRNA inhibition, cherry-pick retest. shares compounds with PrP UTR inh. cell-based prion protein 5' UTR reporter, plate reader. inhibition, % at 2.5 µM. 1,100 compounds, 48% hits. AID 504592; in the data active = inhibition above about 54%; inconclusive = no clear call, values can overlap the other calls
A number is an active result; i = inactive; ? = inconclusive; nt = no result shown; ! = repeats disagree.

SMILES	RN4220 kill	BJeLR viability	Yp Topo-I inh	Sa ugtP lethal	PfHsp40 yeast	PrP UTR inh	PrP 5UTR single
CC=CC=CC(=O)N1CC2(CC(c3cccc(NC(=O)C(C)=CC)c3)=NO2)CC1C(N)=O (stereo not drawn)	i	nt	nt	i	nt	nt	nt
CCCCCCCC(=O)OCC(=O)[C@@]1(O)CCC2C3CCC4=CC(=O)CC[C@]4(C)C3C(O)C[C@@]21C (stereo partly drawn)	i	nt	nt	i	nt	nt	nt
COc1ccc(C(C#N)=C2C=CC(=NO)C(C)=C2Cl)cc1	nt	nt	i	nt	i	71	i
O=C(C=Cc1ccccc1)NCCSc1ccc(Cl)cc1	i	nt	nt	i	nt	nt	nt
COc1cc(C2c3cc4c(cc3OC(NNC(N)=O)C2C)OCO4)cc(OC)c1OC (stereo not drawn)	nt	nt	i	nt	i	52.3	86.8
CCC1(CC)C(=O)C2=C3C(CC(C(=O)OC)CC(C(=O)OC)C31)n1c(=O)n(-c3ccccc3)c(=O)n1C2C (stereo not drawn)	i	nt	nt	i	nt	nt	nt
O=C(Cc1ccccc1)NC(Cc1ccc(O)cc1)C(=O)O (stereo not drawn)	i	nt	nt	i	nt	nt	nt
CC(C)CC(NC(=O)c1nc[nH]c1C(=O)NCc1ccc(CNC(=O)OC(C)(C)C)cc1)C(=O)OCc1ccccc1 (stereo not drawn)	i	nt	nt	i	nt	nt	nt
O=c1[nH]c(=O)n(CCCc2ccccc2)cc1-c1ccccc1	nt	nt	i	nt	i	63.0	i
CCC(C)C(C(=O)NCCCCCCCCCCC(=O)N1CCN(C(=O)OC(C)(C)C)CC1)n1cc(CCCCCNC(=O)OC(C)(C)C)nn1 (stereo not drawn)	i	nt	nt	i	nt	nt	nt
COc1cc([C@@H]2c3cc4c(cc3[C@@H](OC)[C@H]3COC(=O)[C@H]23)OCO4)cc(OC)c1O	nt	i	i	nt	i	i	nt
O=Nc1ccc(O)c2ncccc12	i	i	i	i	i	i	nt
CC(=O)CSc1ccc(-c2nc3cc(C)c(C)cc3[nH]2)cn1	i	i	i	i	i	81.8	74.0
CN1/C(=C\C=C(/C#N)C(=O)Nc2ccc(Cl)cc2)C(C)(C)c2ccccc21	nt	i	i	nt	i	i	nt
C#C[C@]1(O)CC[C@H]2[C@@H]3CCc4cc(OC5CCCC5)ccc4[C@H]3CC[C@@]21C	nt	i	i	nt	i	61!	i
CC(O)C1C=CC=CC(=O)OC2CC3OC4C5OC5(C)CCC4(COC(=O)C4OC4(C)C(O)CO1)C2(C)C31CO1 (stereo not drawn)	nt	nt	i	nt	nt	83.2	82.4
O=c1cc(-c2ccc(O)cc2)oc2c(C3OC(CO)C(O)C(O)C3O)c(O)cc(O)c12 (stereo not drawn)	i	nt	nt	i	nt	nt	nt
CC(C)CCN1C(=O)c2ccc(C(=O)Nc3cc(C(=O)O)cc(C(=O)O)c3)cc2C1=O	i	i	i	i	i	i	nt
Cc1ccc(C(=O)c2cc([N+](=O)[O-])ccc2N2CCOCC2)c(C)c1	i	i	i	i	i	75	86
COC(=O)C1NC(C(NC(=O)COc2ccccc2)C(=O)Nc2ccc(OC)cc2)SC1(C)C (stereo not drawn)	i	nt	nt	i	nt	nt	nt
Cc1ccc(C(=O)Nc2cnc3ccccc3c2)cc1	i	i	i	i	i	88.9	86.8
Cc1cc(C2CCCCC2)n(O)c(=O)c1	nt	nt	i	nt	?	68.9	i
Nc1nonc1-n1nnc(C(=O)NN=Cc2ccc(F)cc2)c1-c1ccc2c(c1)OCO2	i	nt	nt	i	nt	nt	nt
CC1OC(OC2CC(O)C3(CO)C4C(O)CC5(C)C(C6=CC(=O)OC6)CCC5(O)C4CCC3(O)C2)C(O)C(O)C1O (stereo not drawn)	nt	nt	i	nt	i	91	93
O=C(c1ccc2c3c(cccc13)CC2)C1CCCN(Cc2ccc(OCCO)cc2)C1 (stereo not drawn)	i	i	i	i	i	87.1	i
Fc1cccc(CCN2C(=S)NCC2Cc2ccccc2)c1 (stereo not drawn)	i	nt	nt	i	nt	nt	nt
CC(=O)NC1=NC(=O)C(=CN2CCOCC2)S1	i	nt	nt	i	nt	nt	nt
